This is a sample that favours compounds with a hit; in the whole collection about 2.5% have one here.
Cruzain noTriton – cruzain (T. cruzi) inhibition without detergent. purified cruzain, Z-FR-AMC fluorescence, no detergent. Potency, µM, usual class: inhibitors. actives 2.3% (n = 200,000). AID 1476; note: nearly all actives have a fitted effect of over 40% in size
Target sequence (P25779 123-467 limits assumed): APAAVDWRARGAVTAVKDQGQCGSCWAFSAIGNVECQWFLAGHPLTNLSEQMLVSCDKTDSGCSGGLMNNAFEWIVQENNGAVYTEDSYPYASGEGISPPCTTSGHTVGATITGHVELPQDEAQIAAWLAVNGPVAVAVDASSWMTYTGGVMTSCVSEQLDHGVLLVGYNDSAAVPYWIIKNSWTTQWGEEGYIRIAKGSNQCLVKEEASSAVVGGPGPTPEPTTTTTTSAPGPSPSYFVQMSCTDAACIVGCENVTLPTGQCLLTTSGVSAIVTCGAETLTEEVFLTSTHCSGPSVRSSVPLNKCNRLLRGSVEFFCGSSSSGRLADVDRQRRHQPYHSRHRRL
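Purified cruzain at 1.5 nM, pre-incubated 15 min with compound at room temperature in 100 mM sodium acetate pH 5.5, 5 mM DTT, 0.00005% Triton X-100. Reaction started with 2 uM Z-FR-AMC; AMC fluorescence increase over 60 s gives rate.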
Cruzain Triton – blocks cruzain activity in presence of Triton detergent; AID 1478; purified cruzain, Z-FR-AMC fluorescence, 0.01% Triton; actives 0.43% (n = 200,000); Potency, µM, most hits filed as inhibitors; P25779; note: nearly all actives have a fitted effect of over 40% in size
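Compounds were screened in titration against cruzain (1.5 nM) with 0.01% Triton X-100 to counter colloidal aggregation. Activity was the AMC fluorescence increase over 60 s after adding 2 uM Z-FR-AMC at pH 5.5.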
Each line names hits and unclear results; the compound was inactive in the other large screens; ! = repeats disagree. Calls come from the whole dose curve; as a rule, active = well fitted curve in the direction sought with a large enough effect; inconclusive = small, poorly fitted or top-dose-only effect, or another doubt; inactive = no such curve, though single readings can be large; an effect the other way counts as inactive or inconclusive.

Cn1c(CS/C(N)=N/N=C/c2ccccc2)c(Br)c(=O)n1-c1ccccc1	Cruzain noTriton 32µM, Cruzain Triton inconclusive
O=C1OCCN1C(=O)[C@H]1[C@H](c2ccccc2)C(c2cccc(Cl)c2)=NN1c1ccccc1	Cruzain noTriton inconclusive
COCCCn1c(=N)c(C(=O)NCC2CCCO2)cc2c(=O)n3ccccc3nc21 (configuration not stated)	Cruzain noTriton inconclusive, Cruzain Triton 28µM
CCN(C(=O)COC(=O)c1ccccc1Nc1cccc(C)c1C)C1CCS(=O)(=O)C1 (configuration not stated)	Cruzain noTriton inconclusive
O=C(O)c1cc(N(Cc2ccccc2O)Cc2cc(O)ccc2O)ccc1O	none
CC(=O)N=c1sc2ccccc2n1C	none
Cc1cccc(-n2ncc(C(=O)NCc3ccc4c(c3)OCO4)c2C2CCN(C(=O)OC(C)(C)C)CC2)c1	none
CCCn1nc([N+](=O)[O-])c(C(C#N)c2nc3ccccc3o2)c(Cl)c1=O (configuration not stated)	none
O=C(O)c1[nH]c2c([N+](=O)[O-])cc([N+](=O)[O-])cc2c1C(=O)O	none
O=C(CSc1oc(-c2ccco2)nc1S(=O)(=O)c1ccc(Cl)cc1)c1ccc(Cl)cc1	Cruzain noTriton 25µM
COc1ccccc1-c1cn(S(=O)(=O)c2ccc(C)cc2)nc1N	Cruzain noTriton 10µM
COC(=O)c1nn(-c2ccccc2)c2nnc(Cc3ccc(C)cc3)c(=O)n12	none
O=C(CNC(=O)/C(=C\c1ccccc1)NC(=O)c1ccc(Br)cc1)OCc1ccccc1	none
CCCCNc1oc(-c2ccc(OC)cc2)nc1S(=O)(=O)c1ccccc1	Cruzain noTriton inconclusive, Cruzain Triton 28µM
CC(=O)c1cccc(Nc2ccc3cc(S(=O)(=O)N4CCCC4)ccc3n2)c1	Cruzain noTriton 12.6µM
CC(=O)Nc1ccc(Cl)c(C(N)=O)c1	none
Cc1cc(C)nc(NC(=NCCc2c[nH]c3ccccc23)NC(=O)Nc2cccc([N+](=O)[O-])c2)n1	Cruzain noTriton 10µM
N#CC(C(=O)NC1CCCCC1)c1nc2ccccc2nc1N1CCOCC1 (configuration not stated)	none
O=C(COc1ccccc1Cl)N(Cc1cccc(F)c1)C1CCS(=O)(=O)C1 (configuration not stated)	none
Cc1ccccc1OCc1nnc(SCC(=O)Nc2ccc3nc(SCC(=O)Nc4ccccc4)sc3c2)n1C	Cruzain noTriton 25µM
c1ccc(C2CO2)cc1 (configuration not stated)	none
CC(C)(C)NC(=O)NC(=O)COC(=O)CNC(=O)c1cccc(F)c1	Cruzain noTriton inconclusive, Cruzain Triton 22µM
Cc1ccc(S(=O)(=O)Oc2ccccc2/C=N/NC(N)=S)cc1	Cruzain noTriton inconclusive, Cruzain Triton 7.1µM
COc1ccc(-c2nc3ccccc3s2)cc1NC(=O)COc1cccc(C)c1	none
COc1ccccc1OCCn1c(C(C)Oc2ccccc2)nc2ccccc21 (configuration not stated)	none
Cc1cc2c(cc1S(=O)(=O)N(C)CC(=O)Nc1cccc(C#N)c1)OCC(=O)N2	none
Cc1c(O)nc(SCC(=O)Nc2ccc3c4c(cccc24)CC3)n(-c2ccccc2)c1=O	Cruzain noTriton inconclusive
Cc1cccc(-c2cccc(-c3cc(=O)oc4cc5c(cc34)OCO5)c2)c1	Cruzain noTriton 35µM
Cc1ccc(NC(=O)CC2S/C(=N/N=C/C=C/c3ccccc3)NC2=O)cc1Cl (configuration not stated)	Cruzain noTriton 5µM
Fc1cnc(N2CCc3ccccc32)nc1N1CCc2ccccc21	Cruzain noTriton 3.2µM
C[C@]12CC[C@@H]3c4ccc(O)cc4CC[C@H]3[C@@H]1CC[C@H]2O	none
O=C(Cn1nc(Cc2ccncc2)c2ccccc2c1=O)Nc1cccc(C(F)(F)F)c1	none
CCCN1C(=O)C(Cc2nc3ccccc3c(=O)n2-c2cccc(C)c2)c2ccccc21 (configuration not stated)	none
CC1=NN(c2nc(-c3ccc(Cl)cc3)cs2)C(=O)C1	Cruzain noTriton 7.94µM
N#C/C(=C\C1=C(N2CCOCC2)C(=C/c2cccc([N+](=O)[O-])c2)/CC1)C(=O)Nc1ccccc1F	Cruzain noTriton 12.6µM
COc1ccc(-c2csc(Nc3cccnc3)n2)cc1OC	none
CCCNC(=O)CCC(=O)N1Cc2cccc(OC)c2Oc2ncccc21	none
CS(=O)(=O)c1ccc(Sc2nc3ccccc3s2)c([N+](=O)[O-])c1	none
CCOC(=O)c1c(NC(=O)COC(=O)Cn2cnc3ccccc32)sc(C)c1C	none
Cc1cc(OCC(=O)NCCc2nc3ccccc3[nH]2)cc(C)c1Cl	Cruzain Triton 8.9µM
Cc1ccc(NC(=O)Cn2c(=O)n(Cc3ccc4c(c3)OCO4)c(=O)c3ccccc32)cc1	none
COc1ccc(N2CCC(CNC(=O)Nc3cccc(OC)c3)C2)cc1 (configuration not stated)	Cruzain noTriton inconclusive
CC1=C(\C=C/C(C)=C/C=C\C(C)=C\C(=O)O)C(C)(C)CCC1	Cruzain noTriton inconclusive
CCOC(=O)COc1cccc2c(=O)n(CC(=O)NCc3ccc4c(c3)OCO4)ccc12	none
O=C(/C=C/c1ccc2c(c1)OCO2)Nc1nc2ccccc2s1	none
CC1=NCC[N@@+]1(CCc1ccccc1)Cc1ccccc1	none
O=C(/C=C/c1ccccc1Cl)NC(=S)Nc1ccccc1C(=O)NC1CCCCC1	Cruzain noTriton 4µM
CSCC[C@H](NC(=O)OC(C)(C)C)c1nnc(SCc2ccccc2)o1	none
CCOC(=O)c1ccc(N2C(=O)c3[nH]nc(-c4ccc(C)cc4)c3C2c2cccs2)cc1 (configuration not stated)	Cruzain noTriton inconclusive
CC(C)(C)c1cc2c(O)c(c1)Cc1cc(C(C)(C)C)cc(c1O)Cc1cc(C(C)(C)C)cc(c1O)Cc1cc(C(C)(C)C)cc(c1O)Cc1cc(C(C)(C)C)cc(c1O)Cc1cc(C(C)(C)C)cc(c1O)Cc1cc(C(C)(C)C)cc(c1O)Cc1cc(C(C)(C)C)cc(c1O)C2	none
COc1cccc(C(=O)Nc2ccc3nc(SCC(=O)N4CCc5ccccc54)sc3c2)c1	Cruzain noTriton 13µM
Oc1ccc([C@H](O)C2CCCCN2)cc1O (some centres not stated)	none
CC(=O)c1ccc(NC(=O)c2nc(-c3ccccc3)n(-c3ccc(C)cc3)n2)cc1	none
CCOc1ccc(NC(=O)Cn2nnc(C(=O)NCCc3ccccc3)c2N)cc1	none
OC[C@@H]1[C@@H](c2ccc(F)cc2)C(c2ccc(F)cc2)=NN1c1ccccc1	Cruzain noTriton 20µM
Cc1cc(NC(=O)CCN2C(=O)C3C4CCC(C4)C3C2=O)c(C)cc1Br (configuration not stated)	none
Cc1ccc(S(=O)(=O)C2(C(=O)Nc3ccc(Cl)c(C(F)(F)F)c3)CC2)cc1	none
Nc1ccc(N(S(=O)(=O)c2ccccc2)S(=O)(=O)c2ccccc2)c(Cl)c1	none
CCc1nnc2c3ccccc3nc(Nc3cc(C)cc(C)c3)n12	none
CCN(c1ccccc1)S(=O)(=O)c1ccc(NC(=O)c2nc(SC)ncc2Cl)cc1	none
Cc1ccc(S(=O)(=O)Nc2ccc3c(c2)CCC3)cc1	none
COc1ccc(C2=CC(c3ccccc3Cl)n3nc(-c4ccc(C)cc4)nc3N2)cc1 (configuration not stated)	Cruzain noTriton 3.2µM
O=C(CNC(=O)c1ccccc1F)OCC(=O)N1CCCc2ccccc21	Cruzain noTriton 10µM, Cruzain Triton 10µM
CC(=O)Nc1ccc(-c2cc(-c3ccccc3)nc(-c3ccccc3)n2)cc1	Cruzain noTriton inconclusive
C=CCNC(=O)c1ccc2nc(-c3ccccc3)c(-c3ccccc3)nc2c1	none
COC(=O)[C@@H](NC(=O)NC(C)CCc1ccccc1)C(C)C (some centres not stated)	none
Cc1ccn2c(Nc3c(C)cccc3C)c(-c3ccsc3)nc2c1	Cruzain noTriton inconclusive
N#CCCCC[N+]12CN3CN(CN(C3)C1)C2	none
O=C(O)c1ccc(N2CCCCC2)cc1	none
Cc1ccc(N2CCN(C(=O)Cn3ncc4c([nH]c5ccc(C)cc54)c3=O)CC2)c(C)c1	none
